PubChem BioAssay AID1159580 (chemical genetic matrix, 2015)
Out of some 5,500 compounds screened, about 2,000 (36%) were called active. Inconclusive results (about 18%) are left out. Rule as the data show it: active = normalized growth mostly below about 0.91 (no sharp cut-off); inconclusive = no clear call, values can overlap the other calls; inactive = mostly above about 0.92. This is one part of the list.

Test: chemical genetic growth profiling, strain panel (AID 1159580);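 also: tested at 20 µM; growth read once vehicle control cultures reached saturation at 30 °C; 1 = growth at the plate median or of vehicle wells; lower values mean less growth of the strain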
Details: growth OD
[1] = S. cerevisiae deletion strains, locus YDR150W, strain NUM1, active compounds read low
[2] = S. cerevisiae deletion strains, locus YMR263W, strain SAP30, active compounds read low
[3] = S. cerevisiae deletion strains, locus YNL322C, strain KRE1, active compounds read low
[4] = S. cerevisiae deletion strains, locus YPL055C, strain LGE1, active compounds read low

Measured: normalized growth

Clc1ccc(OCCOc2ccc(Cl)cc2)cc1
inactive: S. cerevisiae deletion strains, locus YAL013W, strain DEP1, active compounds read low 1.01 | S. cerevisiae deletion strains, locus YBR229C, strain ROT2, active compounds read low 0.99 | S. cerevisiae deletion strains, locus YDL101C, strain DUN1, active compounds read low 1.04 | S. cerevisiae deletion strains, locus YDL134C, strain PPH21, active compounds read low 0.996 | [1] 1.01 | S. cerevisiae deletion strains, locus YEL061C, strain CIN8, active compounds read low 0.99 | S. cerevisiae deletion strains, locus YGR078C, strain PAC10, active compounds read low 1.02 | S. cerevisiae deletion strains, locus YHR030C, strain SLT2, active compounds read low 0.978 | S. cerevisiae deletion strains, locus YHR087W, strain rtc3, active compounds read low 0.965 | S. cerevisiae deletion strains, locus YJL187C, strain SWE1, active compounds read low 1.02 | S. cerevisiae deletion strains, locus YJR043C, strain POL32, active compounds read low 1.04 | S. cerevisiae deletion strains, locus YJR075W, strain HOC1, active compounds read low 0.998 | S. cerevisiae deletion strains, locus YLR039C, strain RIC1, active compounds read low 1.01 | S. cerevisiae deletion strains, locus YLR058C, strain SHM2 (second series), active compounds read low 1.01 | S. cerevisiae deletion strains, locus YLR085C, strain ARP6, active compounds read low 1.01 | S. cerevisiae deletion strains, locus YLR262C, strain YPT6, active compounds read low 0.95 | S. cerevisiae deletion strains, locus YML094W, strain GIM5, active compounds read low 0.971 | S. cerevisiae deletion strains, locus YMR219W, strain ESC1, active compounds read low 1.02 | [2] 1.01 | S. cerevisiae deletion strains, locus YNL128W, strain TEP1, active compounds read low 1.01 | S. cerevisiae deletion strains, locus YNL153C, strain GIM3, active compounds read low 1 | S. cerevisiae deletion strains, locus YNL298W, strain CLA4 (second series), active compounds read low 0.989 | [3] 0.998 | S. cerevisiae deletion strains, locus YNR030W, strain Alg12, active compounds read low 0.983 | S. cerevisiae deletion strains, locus YOL006C, strain TOP1, active compounds read low 0.937 | [4] 0.975 | S. cerevisiae deletion strains, locus YPL241C, strain CIN2, active compounds read low 0.986 | S. cerevisiae deletion strains, locus YPR135W, strain CTF4, active compounds read low 1.07 | S. cerevisiae strains, strain wild type, active compounds read low 1.01

C#CCN(C)CCCOc1ccc(Cl)cc1Cl
inactive: S. cerevisiae deletion strains, locus YAL040C, strain CLN3, active compounds read low 1.01 | S. cerevisiae deletion strains, locus YCL061C, strain MRC1 (second series), active compounds read low 0.989 | [1] 0.974 | S. cerevisiae deletion strains, locus YDR363W, strain ESC2, active compounds read low 0.991 | S. cerevisiae deletion strains, locus YER002W, strain NOP16, active compounds read low 0.993 | [2] 1 | S. cerevisiae deletion strains, locus YMR307W, strain GAS1, active compounds read low 0.989 | S. cerevisiae deletion strains, locus YNL175C, strain NOP13, active compounds read low 1 | S. cerevisiae deletion strains, locus YNL197C, strain WHI3, active compounds read low 1 | S. cerevisiae deletion strains, locus YNL224C, strain SQS1, active compounds read low 1.01 | [3] 0.993 | S. cerevisiae deletion strains, locus YOR083W, strain WHI5 (second series), active compounds read low 0.896 | [4] 0.961
